Experimental findings from PubChem BioAssay (NCI) are described below.

Each structure is given as a SMILES string. About 83,000 compounds went through this panel and 20% of them were active in at least one assay; those are over-represented in the sample as a whole.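 A percent growth of 40 corresponds to 60% growth inhibition; 0 means no net growth; -100 means all cells died. Active threshold: below 10.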 Values without a mark were called inactive. The source made the active and inactive calls.

The first assay concerns OVCAR-4 ovarian. Kind of assay: NCI-60 one-dose screen, 48 h (100 = growth as untreated, 0 = no growth, -100 = all killed). Conditions: 10 µM unless noted.
Take `O=C1c2c(c3c4cccnc4[nH]c3c3ccc4ccccc4c23)C(=O)N1CCN1CCOCC1`: the growth is 84.4%. On the same count and under the same terms, the figure for `O=c1[nH]c(CCl)nc2c1cnn2-c1ccccc1` is 111%. As for `C=C1C(=O)O[C@@H]2/C=C(/C)C3=CC(=O)[C@@](C)(C[C@H](OC(=O)/C(C)=C\C)[C@@H]12)O3`, the growth was 21%.

On to `O=C1CC2(CCOCC2)Oc2ncccc21`, for which the growth was 102%.

As for `O=C(Nc1ccc(F)cc1)c1cc(-c2ccc(F)cc2F)ccc1O`, the growth was 11.2%. The same measure, in the same setting: the same measure for `COc1ccc(/C=N\NC(=O)c2ccc3nc(-c4ccc(Br)cc4)[nH]c3c2)cc1`: 12.5%. The same measure, in the same setting: the same measure for `O=C(O)c1ccc(-n2cc(CNc3ccc(Cl)cc3)c(-c3ccc(F)cc3)n2)cc1`: 101%; for `COc1cc(/C=N/n2cnc3oc(-c4ccccc4)cc3c2=N)cc(CN2CCCC2)c1O`: -49.7% (active).

As to `CCOC(=O)c1c(NCC(=O)Nc2cccc(Cl)c2)sc2c1CCCC2`, the growth is 80.3%. The same measure, in the same setting: the same measure for `Cc1ccc(-c2csc(N/N=C/c3nc4ccccc4n3C3CC3)n2)cc1`: 93.1%.

With `C#C[C@]1(O)CC[C@H]2[C@@H]3CC=C4c5sc(Nc6cccc(C)n6)nc5CC[C@]4(C)[C@H]3CC[C@@]21C`, the growth was 56.6%. In the case of `COc1ccc(-c2nc(SCC(C)C)nc(N/N=C\c3cccc([N+](=O)[O-])c3)c2C#N)cc1`, the growth is 38.7%. Regarding `C=C1C(=O)O[C@@H]2C[C@@H](C)CCC(=O)[C@](C)(OC(C)=O)C[C@H](OC(=O)/C(C)=C\C)[C@@H]12`, the growth is 81.2%. Still for that read-out and setting: the same measure for `C=C1C(=O)O[C@@H]2C[C@@H](C)/C=C\C(=O)[C@](C)(OC(C)=O)C[C@H](OC(=O)/C(C)=C\C)[C@@H]12`: 18.2%; for `CCCCCCNC(=O)Oc1ccc(/C(=C(/C)c2ccc(OC)cc2)c2ccc(OCCN3CCCC3)cc2)cc1`: 84.8%. Take `CN(C)c1ccc(/C=N/Nc2nc(N/N=C/c3ccc(N(C)C)cc3)nc(N3CCOCC3)n2)cc1`: the growth was 104%. Same read-out and setting: the same measure for `COc1ccc(-c2oc3cc(O)cc(O)c3c(=O)c2OC)cc1O`: 46.2%.

The next assay deals with SK-OV-3 ovarian. The description is as above. Conditions: 10 µM unless noted.
With `O=C(COc1ccc(/C=C2\SC(=O)NC2=O)cc1)Nc1ccc(C(=O)/C=C/c2cc3ccccc3nc2Cl)cc1`, the growth is 108%. The same measure, in the same setting: the figure for `CC(C)Sc1nc(NC2CC2)c(C#N)c(-c2ccccc2)n1` is 78.6%; for `O=C(COc1cccc2cccnc12)Nc1ccc(C(=O)/C=C/c2ccc(Cl)cc2)cc1` it is 105%. The same measure, in the same setting: the same measure for `Oc1ccc(CSc2nnc(-c3ccc(Br)cc3)n2-c2ccccc2)c2cccnc12`: 23.3%; for `COc1ccccc1N1CCN(C2=NN=C(c3cccc(Cl)c3)c3ccccc3C2)CC1`: 13.7%. As for `O=C1/C(=C/c2ccc([N+](=O)[O-])cc2)SC(=Nc2ccccc2)N1Nc1ccccc1`, the growth was 102%.

For the compound `COc1ccc([C@H]2c3[nH]c4ccccc4c3C[C@@H]3C(=O)N(C4CCN(Cc5ccccc5)CC4)CC(=O)N23)c(OC)c1`, the growth was 93%. Take `CC1OC(O[C@@H]2[C@H](O)C(CO)OC(O[C@H]3COC(O[C@H]4CC[C@]5(C)[C@H]6CC[C@]78OC[C@@]9(CCC(C)(C)C[C@H]97)[C@H](O)C[C@@]8(C)[C@]6(C)CC[C@H]5C4(C)C)[C@@H](OC4OC(CO)[C@@H](O)[C@@H](O)[C@@H]4O)[C@@H]3O)[C@H]2OC2OC[C@@H](O)[C@@H](O)[C@@H]2O)[C@@H](O)[C@@H](O)[C@H]1O` (stereo not given in full): the growth was -94.3% (active). Regarding `N#Cc1c(-c2cccs2)cc(-c2cnccn2)nc1SCC(=O)NNC(=S)Nc1ccc(F)cc1`, the growth is 121%.

On to `O=C1NC(=O)c2c1c1c3ccccc3ccc1c1[nH]c3ccccc3c21`, for which the growth was 2.2% (active).

For `COc1ccc(-c2ccc3c4c(cccc24)C(=O)N(N2C(=O)c4cccc5cccc(c45)C2=O)C3=O)cc1`, the growth was 100%. On the same count and under the same terms, the same measure for `NS(=O)(=O)c1ccc(Nc2nc(N/N=C/c3ccc(C(F)(F)F)cc3)nc(Nc3ccccc3)n2)cc1`: 55.5%. On the same count and under the same terms, the same measure for `COc1cc(CNC(=O)/C=C/c2ccccc2)ccc1OCC(=O)NO`: 98.9%; for `NS(=O)(=O)c1ccc(Nc2nc(N/N=C/c3ccc(F)cc3)nc(Nc3ccccc3)n2)cc1`: 71.2%. As for `C=C1C(=O)O[C@@H]2C[C@@H](C)[C@H](OC)CC(=O)[C@](C)(OC(C)=O)C[C@H](OC(=O)/C(C)=C\C)[C@@H]12`, the growth is 96.8%. The same measure, in the same setting: the same measure for `O=C(c1ccc(O)cc1)[C@@H]1[C@@H]2CCCN2[C@@]2(C(=O)N(C(=O)c3ccc(F)cc3)c3ccccc32)[C@H]1c1ccc(F)cc1`: 104%; for `Cc1ccc(-n2cc(/C=C/C(=O)c3ccc(S(C)(=O)=O)cc3)c(-c3ccc(S(C)(=O)=O)cc3)n2)cc1`: 105%; for `Cc1ccc(Cc2cnc(NC(=O)/C(C#N)=C/c3ccc(-c4ccc(Cl)cc4)o3)s2)cc1`: 90.9%.

Consider `C=C(C)C(=O)O[C@H]1C[C@@]2(C)OC(=CC2=O)/C(C)=C\[C@H]2OC(=O)C(=C)[C@H]12`, for which the growth is 77%. The same measure, in the same setting: the same measure for `CCN(CC)CCN1C(=O)c2c(c3c4cc(Br)ccc4[nH]c3c3ccc4ccccc4c23)C1=O`: 61.9%; for `Oc1ccc(CSc2nnc(-c3ccc(Oc4ccccc4)cc3)o2)c2cccnc12`: 22%. Still for that read-out and setting: the same measure for `O=C1c2c(c3c4cccnc4[nH]c3c3ccc4ccccc4c23)C(=O)N1CCN1CCOCC1`: 86.9%; for `O=c1[nH]c(CCl)nc2c1cnn2-c1ccccc1`: 122%.

Consider `C=C1C(=O)O[C@@H]2/C=C(/C)C3=CC(=O)[C@@](C)(C[C@H](OC(=O)/C(C)=C\C)[C@@H]12)O3`, for which the growth was 92.6%.

As for `O=C1CC2(CCOCC2)Oc2ncccc21`, the growth is 120%. The same measure, in the same setting: the same measure for `O=C(Nc1ccc(F)cc1)c1cc(-c2ccc(F)cc2F)ccc1O`: -8.88% (active). Still for that read-out and setting: the same measure for `COc1ccc(/C=N\NC(=O)c2ccc3nc(-c4ccc(Br)cc4)[nH]c3c2)cc1`: 62.8%. `O=C(O)c1ccc(-n2cc(CNc3ccc(Cl)cc3)c(-c3ccc(F)cc3)n2)cc1`: the growth was 110%. Still for that read-out and setting: the same measure for `COc1cc(/C=N/n2cnc3oc(-c4ccccc4)cc3c2=N)cc(CN2CCCC2)c1O`: 93.9%. Consider `CCOC(=O)c1c(NCC(=O)Nc2cccc(Cl)c2)sc2c1CCCC2`, for which the growth was 84.2%. Same read-out and setting: the figure for `Cc1ccc(-c2csc(N/N=C/c3nc4ccccc4n3C3CC3)n2)cc1` is 120%; for `C#C[C@]1(O)CC[C@H]2[C@@H]3CC=C4c5sc(Nc6cccc(C)n6)nc5CC[C@]4(C)[C@H]3CC[C@@]21C` it is -7.51% (active).

For `COc1ccc(-c2nc(SCC(C)C)nc(N/N=C\c3cccc([N+](=O)[O-])c3)c2C#N)cc1`, the growth is 74%. Still for that read-out and setting: the same measure for `C=C1C(=O)O[C@@H]2C[C@@H](C)CCC(=O)[C@](C)(OC(C)=O)C[C@H](OC(=O)/C(C)=C\C)[C@@H]12`: 94.8%; for `C=C1C(=O)O[C@@H]2C[C@@H](C)/C=C\C(=O)[C@](C)(OC(C)=O)C[C@H](OC(=O)/C(C)=C\C)[C@@H]12`: 80.7%; for `CCCCCCNC(=O)Oc1ccc(/C(=C(/C)c2ccc(OC)cc2)c2ccc(OCCN3CCCC3)cc2)cc1`: 97.9%.

Consider `CN(C)c1ccc(/C=N/Nc2nc(N/N=C/c3ccc(N(C)C)cc3)nc(N3CCOCC3)n2)cc1`, for which the growth is 110%. The same measure, in the same setting: the same measure for `COc1ccc(-c2oc3cc(O)cc(O)c3c(=O)c2OC)cc1O`: 19.2%.
